Test results as given in PubChem BioAssay AID1159580 (chemical genetic matrix, 2015).
Hit rate of the full screen: of about 5,500 compounds, about 2,000 (36%) were called active. Roughly 18% stayed inconclusive and do not appear here. Rule as the data show it: active = normalized growth mostly below about 0.91 (no sharp cut-off); inconclusive = no clear call, values can overlap the other calls; inactive = mostly above about 0.92. The list shows a part of the results.

Experiment: chemical genetic growth profiling, strain panel (AID 1159580);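 also: tested at 20 µM; growth read once vehicle control cultures reached saturation at 30 °C; 1 = growth at the plate median or of vehicle wells; lower values mean less growth of the strain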
Details: S. cerevisiae deletion strains, growth OD

Measured: normalized growth

O=C(c1cccc([N+](=O)[O-])c1)c1cc2cc(Br)cc(Br)c2o1
inactive: locus YAL013W, strain DEP1, hits give low values 0.993 | locus YBR229C, strain ROT2, hits give low values 0.997 | locus YDL101C, strain DUN1, hits give low values 1.01 | locus YDL134C, strain PPH21, hits give low values 0.994 | locus YDR150W, strain NUM1, hits give low values 0.952 | locus YEL061C, strain CIN8, hits give low values 0.983 | locus YGR078C, strain PAC10, hits give low values 0.989 | locus YGR229C, strain SMI1, hits give low values 1 | locus YHR030C, strain SLT2, hits give low values 0.837 | locus YHR087W, strain rtc3, hits give low values 0.981 | locus YJR043C, strain POL32, hits give low values 0.997 | locus YJR075W, strain HOC1, hits give low values 0.975 | locus YKL190W, strain CNB1, hits give low values 0.996 | locus YLR039C, strain RIC1, hits give low values 0.954 | locus YLR058C, strain SHM2 (second series), hits give low values 0.994 | locus YLR085C, strain ARP6, hits give low values 0.847 | locus YLR262C, strain YPT6, hits give low values 0.974 | locus YML094W, strain GIM5, hits give low values 0.988 | locus YMR219W, strain ESC1, hits give low values 0.994 | locus YMR263W, strain SAP30, hits give low values 0.96 | locus YMR307W, strain GAS1, hits give low values 0.864 | locus YNL153C, strain GIM3, hits give low values 0.988 | locus YNL298W, strain CLA4 (second series), hits give low values 0.948 | locus YNL322C, strain KRE1, hits give low values 0.991 | locus YNR030W, strain Alg12, hits give low values 0.953 | locus YOL006C, strain TOP1, hits give low values 0.935 | locus YPL055C, strain LGE1, hits give low values 0.974 | locus YPL241C, strain CIN2, hits give low values 0.942 | locus YPR135W, strain CTF4, hits give low values 0.964
